Each structure is given as a SMILES string. The panel holds about 83,000 compounds, 20% with a hit somewhere; the sample as a whole holds those more often.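 Step 1: grow cells in 96-well plates. Step 2: add test compound at a single concentration. Step 3: incubate 48 h. Step 4: record percent growth.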 A number with no mark means an inactive call. Activity calls are given as the source filed them.

The experiment relates to SNB-19 CNS. Briefly: NCI-60 one-dose screen, 48 h (100 = growth as untreated, 0 = no growth, -100 = all killed). As to conditions: 10 µM unless noted. The protocol:
Growth inhibition of the SNB-19 human tumor cell line is measured as a screen for anti-cancer activity. Cells are grown in 96 well plates and exposed to the test compound for 48 hours. Compounds are tested at a single concentration, which is 10^-5 M for most compounds. The reported endpoint is percent growth (GI% or GIPRCNT), where numbers from 0 - 100% represent growth inhibition, and numbers from -100% - 0 represent cell death. For example, a value of 40 represents 60% growth inhibition. A value of 0 means no net growth occurred over the course of the experiment. A value of -40 indicates 40% of cells at the beginning of the experiment died by the end of the experiment. A value of -100 means all cells are dead at the end of the experiment.
NCI-60 Human Tumor Cell Lines Screen was performed using the standard one-dose NCI protocol, which is described in more detail at https://dtp.cancer.gov/discovery_development/nci-60/default.htm.
Compounds with GIPRCNT values below 10 were considered active. Activity score was based on GIPRCNT using the following formula: […]
Score is 0 for GIPRCNT values of 100 or above, 50 for GIPRCNT values of 0, and 100 for GIPRCNT values of -100.
For `C#Cc1nc(/C=C\CCCCCCC(=O)NO)cs1`, the growth is 71.6%.

Take `CNC(=O)c1cc(-n2ccc3cc(NC(=O)Nc4ccc(N5CCN(C)CC5)c(C(F)(F)F)c4)ccc32)ccn1`: the growth was 83.1%.

For the compound `C#C[C@]1(O)CC[C@H]2[C@@H]3CC=C4c5sc(NCc6ccccc6)nc5CC[C@]4(C)[C@H]3CC[C@@]21C`, the growth was 66.2%.

For the compound `Cc1ccc2c(n1)C(=O)C(Cl)=C(Nc1ccccc1C(=O)OC(C)(C)C)C2=O`, the growth was 80.4%.

`CSc1ccc(/C(=N/N=C(N)N)c2ccc(F)cc2)cc1`: the growth was 25.7%.

Turning to `O=C(COc1ccc(/C=C2\C(=O)Nc3ccc(F)cc32)cc1)Nc1ccccc1`, the growth is 93.3%.

`C[C@H](Nc1ncnc2ccc(-c3cnc(Cl)c(NS(C)(=O)=O)c3)cc12)c1ccccc1`: the growth is -44.3% (active).

For `COc1ccc(OC)c(NC(=O)CCCCCCNC(=O)C(O)(O)C(F)(F)F)c1`, the growth is 63.5%.

For the compound `CCCCCN1C(=O)/C(=c2\sc3n(c2=O)C2C(NN=3)N(CC)C(=O)N2CC)c2cccc(C)c21` (stereo not given), the growth is 53.1%.

For `O=C(/C=C/Nc1ccc(S(=O)(=O)Nc2ncccn2)cc1)c1ccc(N=Cc2c(O)[nH]c3ccccc23)cc1`, the growth was 112%.

For `COc1ccc(/C=N/NC(=O)CSc2nc(-c3cnccn3)cc(-c3cccs3)c2C#N)cc1`, the growth was 57.8%.

In the case of `CC(C)C(/C=C/c1[nH]ncc1-c1cc(Cl)ccc1O)N1CCOCC1` (stereo not given), the growth is 99.5%.

As to `CCNC(=O)Oc1ccc(/C(=C(/C)c2ccc(Cl)cc2)c2ccc(OCCN3CCCCCC3)cc2)cc1`, the growth was 34.2%.

Turning to `CCCC/C(=C\c1ccc(O)c(O)c1)C(=O)NC(Cc1ccccc1)C(=O)C(=O)NCCc1ccc(OC)cc1` (stereo not given), the growth is 91.2%.

Take `CNCCN(C)c1ccc(Nc2cc(NC3CC3)n3ncc(C#N)c3n2)cc1NC(C)=O`: the growth was 10.1%.

Regarding `COC(=O)c1cccc(NC2=C(Cl)C(=O)c3nc(C)ccc3C2=O)c1`, the growth was 92.2%.

Regarding `Cc1ccc(NC(=O)Nc2nc3ccc([N+](=O)[O-])cc3s2)cc1`, the growth was 11.3%.

Take `O=S(=O)(Oc1ccc(-c2cn3ccsc3n2)cc1)c1cccc(C(F)(F)F)c1`: the growth was 96.4%.

As to `N#Cc1c(-c2cccs2)cc(-c2cnccn2)nc1SCC(=O)N/N=C/c1ccccc1`, the growth is 39.7%.

For the compound `Cc1cc2nc3c4cc(C#N)ccc4n(CCN(C)C)c3nc2cc1C`, the growth was 5.67% (active).

On to `CCCCOc1ccc(S(=O)(=O)N2CCN(c3nc(C)cc(N4CCOCC4)n3)CC2)cc1`, for which the growth was 62.6%.

In the case of `Cc1csc(/N=C(N)/N=C(\N)c2cccc(Br)c2)n1`, the growth is 79.2%.

With `O=C(Nc1cccc(C(F)(F)F)c1)N1CCN(c2cc(-c3cn(-c4ccccc4)nc3-c3cccc(O)c3)ccn2)CC1`, the growth is 57.4%.

With `O=C1[C@H]2Cc3c([nH]c4ccccc34)[C@H](c3ccc(Cl)cc3)N2C(=O)CN1C1CCN(CC2CCCCC2)CC1`, the growth was 76%.

On to `CN1CCN(c2ccc(Nc3nc(NCCNS(=O)(=O)c4ccc5ccccc5c4)c4sccc4n3)cc2)CC1`, for which the growth is 90.6%.

With `Cc1csc(/N=C(N)/N=C(\N)c2cccnc2)n1`, the growth is 69.4%.

As to `N#Cc1c(-c2cccs2)cc(-c2cnccn2)nc1SCC(=O)N/N=C/c1ccncc1`, the growth was 101%.

With `C=C(C)[C@@H]1CC[C@]2(C(=O)NC3CCCCC3)CC[C@]3(C)[C@H](CC[C@@H]4[C@@]5(C)CC[C@H](N)C(C)(C)[C@@H]5CC[C@]43C)[C@@H]12`, the growth is 103%.

For the compound `Cc1cc(C)cc(NC2=C(Cl)C(=O)c3nc(C)ccc3C2=O)c1`, the growth was 75.9%.

With `COc1cc(C(=O)c2cc(C(C)=O)c3cccc(C)n23)cc(OC)c1OC`, the growth is 39.8%.

For the compound `Cc1ccc2c(n1)C(=O)C(Cl)=C(Nc1cccc(C(=O)OC(C)(C)C)c1)C2=O`, the growth is 97.6%.

Turning to `CC1=C(C)C(=O)C(Nc2ccc3c(c2)OCCO3)=C(Br)C1=O`, the growth was 98.5%.

Consider `O=C(/C=C/c1cccc(Br)c1)c1cccc(OCCCCOc2cccc(C(=O)/C=C/c3cccc(Br)c3)c2)c1`, for which the growth is 94.3%.

Take `COc1cc(C(=O)c2cc(C(C)=O)c3c(C)cccn23)cc(OC)c1OC`: the growth is 78.7%.

In the case of `CC(Nc1ncnc2ccc(-c3cnc4cnccn34)cc12)c1ccccc1` (stereo not given), the growth is 56.8%.

As for `Cc1ccc(CSC2=C(Cl)CN(c3ccc(Cl)cc3)C2=O)cc1`, the growth was 93.5%.

For the compound `O=C1Nc2cc(Cl)ccc2/C1=C\c1ccc(OCc2ccccc2)cc1`, the growth is 103%.

As to `O=C(CSc1nc2ccccc2c(=O)n1-c1ccccc1)Nc1ccc(S(=O)(=O)Nc2nccs2)cc1`, the growth is 43.7%.

Turning to `CC(Nc1c(C#N)cnc2ccc(-c3cncc(O)c3)cc12)c1ccccc1` (stereo not given), the growth is -6.67% (active).

For the compound `O=C(CCCCCCNC(=O)C(O)(O)C(F)(F)F)Nc1nc2ccccc2s1`, the growth was 17%.
